The results in this text go back to PubChem BioAssay (NCI).

About 83,000 compounds went through this panel and 20% of them were active in at least one assay; those are over-represented in the sample as a whole.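 48-hour exposure, single concentration, 96-well plates; percent growth endpoint where 0 means no net growth. Active: below 10.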 A number with no mark means an inactive call. Activity calls are given as the source filed them.

Some test systems named below: SR leukemia; RPMI-8226 leukemia; OVCAR-8 ovarian; OVCAR-5 ovarian; OVCAR-4 ovarian; SK-OV-3 ovarian; OVCAR-3 ovarian; HS 578T breast; NCI/ADR-RES ovarian; IGROV1 ovarian.
Test in all cases: NCI-60 one-dose screen, 48 h (100 = growth as untreated, 0 = no growth, -100 = all killed)
What all share (details): 10 µM unless noted

Regarding `CCCCOc1nc2c(C)cccc2cc1C1CNC(=O)c2ccccc2N1` (stereo unspecified), the growth in the test on SR leukemia was 18.1%; in the test with RPMI-8226 leukemia, 57.5%; in the test on OVCAR-8 ovarian, 81.2%; in the test on OVCAR-5 ovarian, 112%; in the test with OVCAR-4 ovarian, 71.7%; in the test with SK-OV-3 ovarian it was 69.2%. Further, the values for the growth in the test with OVCAR-3 ovarian, in the test on HS 578T breast and with NCI/ADR-RES ovarian were 20%, 69.7% and 51.3%, respectively.

For `COc1ccc(C2NC3=C(CCCC3)C(C#N)(C#N)C2(C#N)C#N)cc1` (stereo unspecified), the growth in the test with SR leukemia was 1.12% (active); in the test on RPMI-8226 leukemia, 79.9%; with OVCAR-8 ovarian, 104%; in the test on OVCAR-5 ovarian, 97.1%; in the test with OVCAR-4 ovarian, 98.1%; with SK-OV-3 ovarian, 99.5%. Further, the growth in the test with OVCAR-3 ovarian is 43%; with HS 578T breast, 98%; in the test with NCI/ADR-RES ovarian it was 101%.

For the compound `O=C1c2ccccc2C(=O)c2c(N=Nc3sc(=O)[nH]c3S)cccc21`, the growth in the test with SR leukemia was 85%; in the test with RPMI-8226 leukemia, 90.2%; in the test with OVCAR-8 ovarian, 94.9%; in the test on OVCAR-5 ovarian, 129%; in the test on OVCAR-4 ovarian, 95.3%; in the test on SK-OV-3 ovarian, 117%. In addition, the growth with OVCAR-3 ovarian was 89.1%; in the test with HS 578T breast, 90.3%; in the test with NCI/ADR-RES ovarian it was 98.8%.

As for `COC1=CC(c2ccc[nH]2)=N/C1=C\c1[nH]c(C)c(C(=O)CCCCC(=O)NCc2ccccc2)c1C`, the growth in the test with SR leukemia is 91%; with RPMI-8226 leukemia, 65.6%; with OVCAR-8 ovarian, 31.5%; in the test on OVCAR-5 ovarian it was 47.3%; in the test with OVCAR-4 ovarian, 50.8%; in the test with SK-OV-3 ovarian it was 83.3%. Moreover, the growth was -5.91% (active) with OVCAR-3 ovarian, 72% in the test on HS 578T breast and 42% with NCI/ADR-RES ovarian.

As for `O=c1oc2cc(OS(=O)(=O)c3ccc(F)cc3)ccc2c2c1CCCCC2`, the growth is 53.7% in the test on SR leukemia; 34.8% with RPMI-8226 leukemia; 77.6% in the test with OVCAR-8 ovarian; 66.2% in the test on OVCAR-5 ovarian; 58.1% in the test on OVCAR-4 ovarian; 95.9% with SK-OV-3 ovarian. Also, the values for the growth in the test on OVCAR-3 ovarian, in the test on HS 578T breast and in the test on NCI/ADR-RES ovarian were 77.8%, 88% and 51.1%, respectively.

Take `O=S(=O)(NCCNc1cc(-c2cn(-c3ccccc3)nc2-c2ccccc2)ccn1)c1cccc2ccccc12`: the growth with SR leukemia was 56%; in the test with RPMI-8226 leukemia, 38.7%; in the test with OVCAR-8 ovarian it was 56%; in the test on OVCAR-5 ovarian it was 74.4%; in the test with OVCAR-4 ovarian, 49.1%; in the test with SK-OV-3 ovarian, 66.3%. Besides, the growth is 59.5% in the test with OVCAR-3 ovarian, 56.3% in the test with HS 578T breast and 43.8% with NCI/ADR-RES ovarian.

Turning to `COc1cc(C2C=C(C)N=C3SC=CN32)cc(OC)c1OC` (stereo unspecified), the growth in the test with SR leukemia is 106%; with RPMI-8226 leukemia, 113%; with OVCAR-8 ovarian it was 103%; in the test on OVCAR-5 ovarian, 109%; in the test with OVCAR-4 ovarian it was 108%; in the test with SK-OV-3 ovarian it was 112%. The growth was 111% in the test with IGROV1 ovarian, 103% in the test with HS 578T breast and 110% with NCI/ADR-RES ovarian.

On to `Nc1c(C(=O)Nc2cccc(C(F)(F)F)c2)sc2nc3c(cc12)C(O)CCC3` (stereo unspecified), for which the growth in the test on SR leukemia was 24%; in the test on RPMI-8226 leukemia, 15.6%; in the test on OVCAR-8 ovarian, 46.2%; with OVCAR-5 ovarian, 53.5%; in the test with OVCAR-4 ovarian, 58.5%; in the test on SK-OV-3 ovarian, 25.7%. The figures for the growth with OVCAR-3 ovarian, in the test on HS 578T breast and in the test with NCI/ADR-RES ovarian were 2.06% (active), 51.2% and 22.5%, respectively.

Regarding `C=C1C(=O)O[C@H]2[C@H]1CC/C(COC(=O)NCCc1ccc(OC)cc1)=C\CC[C@@]1(C)O[C@@H]21`, the growth was -4.05% (active) in the test with SR leukemia; 17.5% in the test with RPMI-8226 leukemia; 2.7% (active) in the test with OVCAR-8 ovarian; 30.9% in the test with OVCAR-5 ovarian; 17.4% with OVCAR-4 ovarian; 89.3% with SK-OV-3 ovarian. Further, the growth in the test with OVCAR-3 ovarian was -29.6% (active); with HS 578T breast it was 46%; with NCI/ADR-RES ovarian it was 78.9%.

As for `N#Cc1c(NC(=O)c2ccc([N+](=O)[O-])o2)[n+]([O-])c2cc(F)c(F)cc2[n+]1[O-]`, the growth in the test with SR leukemia was 77.3%; in the test with RPMI-8226 leukemia it was 111%; in the test on OVCAR-8 ovarian it was 68%; in the test with OVCAR-5 ovarian it was 108%; in the test on OVCAR-4 ovarian, 102%; with SK-OV-3 ovarian, 129%. The results for the growth with OVCAR-3 ovarian, in the test on HS 578T breast and in the test on NCI/ADR-RES ovarian were 122%, 158% and 102%, respectively.

On to `COc1cc(-c2cc(/C=C3\CCCCC3=O)[nH]n2)cc(OC)c1OC`, for which the growth in the test with SR leukemia is 49.2%; in the test with RPMI-8226 leukemia, 86.4%; in the test with OVCAR-8 ovarian it was 102%; in the test with OVCAR-5 ovarian it was 103%; in the test with OVCAR-4 ovarian, 95%; in the test on SK-OV-3 ovarian it was 128%. Also, the values for the growth in the test with OVCAR-3 ovarian and in the test with NCI/ADR-RES ovarian were 104% and 103%, respectively.

`Nc1nc(Cl)c2c(ncn2Cc2ccc(CCl)cc2)n1`: the growth was 83.2% in the test with SR leukemia; 33.8% in the test on RPMI-8226 leukemia; 49.4% in the test with OVCAR-8 ovarian; 109% with OVCAR-5 ovarian; 96.1% in the test on OVCAR-4 ovarian; 76.5% in the test with IGROV1 ovarian. In addition, the figures for the growth in the test on OVCAR-3 ovarian, with HS 578T breast and in the test with NCI/ADR-RES ovarian were 68.3%, 94.1% and 98.4%, respectively.

On to `COc1ccc(/C=C/c2cc(N3CCOCC3)c3cc(F)c(F)cc3n2)cc1OC`, for which the growth is 16.2% with SR leukemia; 43.2% in the test on RPMI-8226 leukemia; 28.6% in the test on OVCAR-8 ovarian; 65.5% in the test on OVCAR-5 ovarian; 35.8% in the test on OVCAR-4 ovarian; 55.5% in the test with SK-OV-3 ovarian. Besides, the growth with HS 578T breast was 74.7%; with NCI/ADR-RES ovarian it was 4.66% (active).

For the compound `CC/C=C\C/C=C\C[C@H]1C/C=C2/C(=O)C=C[C@H]2C/C=C\CCC(=O)O1`, the growth in the test with SR leukemia is 4.9% (active); with RPMI-8226 leukemia it was 4.52% (active); in the test on OVCAR-8 ovarian, 0.0569% (active); in the test with OVCAR-5 ovarian, 25.4%; with OVCAR-4 ovarian, 42.6%; with SK-OV-3 ovarian, 31.3%. Also, the growth is -12.1% (active) in the test on OVCAR-3 ovarian and 17.9% in the test with NCI/ADR-RES ovarian.

For `C=C1C(=O)O[C@H]2[C@H]1CC/C(COC(=O)NCc1cc(OC)c(OC)c(OC)c1)=C\CC[C@@]1(C)O[C@@H]21`, the growth in the test on SR leukemia was 4.5% (active); in the test on RPMI-8226 leukemia it was 43.6%; in the test on OVCAR-8 ovarian, 43.9%; in the test with OVCAR-5 ovarian, 85%; with OVCAR-4 ovarian, 60.5%; in the test with SK-OV-3 ovarian, 101%. The growth in the test with OVCAR-3 ovarian is 21.2%; in the test with NCI/ADR-RES ovarian, 110%.
